Source: publication PMC8384837, “Expanding the binding specificity for RNA recognition by a PUF domain”

Columns and labels:
Experiment in all cases: yeast three-hybrid, YBZ-1, SC-Leu-His + 0.5 mM 3-AT, 4 days
Details in all cases: tags: N-Gal4 AD-HA kept; label: inside an RPR1-promoter hybrid RNA with tandem MS2 sites; ssRNA
PUM1 PUF domain R8-GWQ = PUM1 PUF domain R8-GWQ (Homo sapiens, UniProt Q14671 828-1176, N1122G;Y1123W)
In short: (§1)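 Each repeat of the Pumilio-1 PUF domain was randomized at its three base-contacting residues, and these libraries were co-expressed from a centromeric plasmid with matching RNA elements in strain YBZ-1. After four days on SC-Leu (input) or SC-Leu-His + 0.5 mM 3-AT (selection), the repeat regions were PCR-amplified and Illumina-sequenced. The interaction score compares variant frequency between input and selection as a log change, computed in log2 with a pseudocount of 1 for absent variants.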

PUM1 PUF domain R1-TFE = PUM1 PUF domain R1-TFE (Homo sapiens, UniProt Q14671 828-1176, S863T;R864F;Q867E)
In short: as §1

PUM1 PUF domain R1-YAR = PUM1 PUF domain R1-YAR (Homo sapiens, UniProt Q14671 828-1176, S863Y;R864A;Q867R)
In short: as §1

PUM1 PUF domain R6-AFS = molecular target: T1, PUM1 PUF domain R6-AFS (Homo sapiens, UniProt Q14671 828-1176, N1043A;Y1044F;Q1047S)
T1 sequence: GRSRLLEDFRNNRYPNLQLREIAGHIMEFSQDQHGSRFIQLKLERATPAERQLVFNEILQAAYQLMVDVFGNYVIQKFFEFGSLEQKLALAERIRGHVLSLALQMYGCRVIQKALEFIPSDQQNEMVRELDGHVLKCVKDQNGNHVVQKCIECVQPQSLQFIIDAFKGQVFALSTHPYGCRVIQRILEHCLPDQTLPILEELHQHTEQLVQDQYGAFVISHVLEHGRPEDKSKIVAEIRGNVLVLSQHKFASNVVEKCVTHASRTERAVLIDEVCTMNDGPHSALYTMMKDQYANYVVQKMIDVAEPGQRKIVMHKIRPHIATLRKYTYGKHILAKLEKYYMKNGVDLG
In short: as §1

PUM1 PUF domain R5-MRE = PUM1 PUF domain R5-MRE (Homo sapiens, UniProt Q14671 828-1176, C1007M;Q1011E)
In short: as §1

PUM1 PUF domain R4-SCS = PUM1 PUF domain R4-SCS (Homo sapiens, UniProt Q14671 828-1176, N971S;H972C;Q975S)
In short: as §1

PUM1 PUF domain R4-SNF = PUM1 PUF domain R4-SNF (Homo sapiens, UniProt Q14671 828-1176, N971S;H972N;Q975F)
In short: as §1

PUM1 PUF domain R3-GRV = PUM1 PUF domain R3-GRV (Homo sapiens, UniProt Q14671 828-1176, C935G;Q939V)
In short: as §1

PUM1 PUF domain R3-ARP = PUM1 PUF domain R3-ARP (Homo sapiens, UniProt Q14671 828-1176, C935A;Q939P)
In short: as §1

PUM1 PUF domain R3-RTG = PUM1 PUF domain R3-RTG (Homo sapiens, UniProt Q14671 828-1176, C935R;R936T;Q939G)
In short: as §1

PUM1 PUF domain R3-PWF = PUM1 PUF domain R3-PWF (Homo sapiens, UniProt Q14671 828-1176, C935P;R936W;Q939F)
In short: as §1

PUM1 PUF domain R4-SNF, sequence (Q14671 828-1176 N971S/H972N/Q975F): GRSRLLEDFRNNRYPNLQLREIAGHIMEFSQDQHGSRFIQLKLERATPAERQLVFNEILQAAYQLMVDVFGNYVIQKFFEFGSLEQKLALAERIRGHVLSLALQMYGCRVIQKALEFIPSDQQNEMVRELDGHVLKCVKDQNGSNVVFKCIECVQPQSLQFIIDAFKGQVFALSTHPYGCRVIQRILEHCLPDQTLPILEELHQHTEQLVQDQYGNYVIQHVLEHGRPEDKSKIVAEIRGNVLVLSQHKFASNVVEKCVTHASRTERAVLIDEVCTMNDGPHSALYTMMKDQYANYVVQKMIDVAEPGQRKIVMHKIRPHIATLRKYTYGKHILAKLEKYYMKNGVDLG
PUM1 PUF domain R4-SCS, sequence (Q14671 828-1176 N971S/H972C/Q975S): as the sequence (Q14671 828-1176 N971S/H972N/Q975F) above, with N145C, F148S counted along it
PUM1 PUF domain R5-MRE, sequence (Q14671 828-1176 C1007M/Q1011E): as the sequence (Q14671 828-1176 N971S/H972N/Q975F) above, with S144N, N145H, F148Q, C180M, Q184E counted along it

With “GGCUAGAACUAGUGGAUCCCCCGGCGCCCGGCGGCUCGAGCCCGGGUAAGCGUAAAUAGUCUGCAUGCCGCCGGGCGCCAUGCCUGCAGGUCGACUCUAGAAAACAUG” the binding signal (PUM1 PUF domain R8-GWQ) was 3.56 log2 enrichment (interaction score).
With “GGCUAGAACUAGUGGAUCCCCCGGCGCCCGGCGGCUCGAGCCCGGGUAAGUGUAAAUUGUCUGCAUGCCGCCGGGCGCCAUGCCUGCAGGUCGACUCUAGAAAACAUG” the binding signal (PUM1 PUF domain R1-TFE) was 3.49 log2 enrichment (interaction score) and the binding signal (PUM1 PUF domain R1-YAR) was 5.79 log2 enrichment (interaction score).
“GGCUAGAACUAGUGGAUCCCCCGGCGCCCGGCGGCUCGAGCCCGGGUAAGUGAAAAUAGUCUGCAUGCCGCCGGGCGCCAUGCCUGCAGGUCGACUCUAGAAAACAUG” was tested, and the binding signal (PUM1 PUF domain R6-AFS) was 3.01 log2 enrichment (interaction score).
“GGCUAGAACUAGUGGAUCCCCCGGCGCCCGGCGGCUCGAGCCCGGGUAAGUGUUAAUAGUCUGCAUGCCGCCGGGCGCCAUGCCUGCAGGUCGACUCUAGAAAACAUG” was tested, and the binding signal (PUM1 PUF domain R5-MRE) was 0.96 log2 enrichment (interaction score).
“GGCUAGAACUAGUGGAUCCCCCGGCGCCCGGCGGCUCGAGCCCGGGUAAGUGUACAUAGUCUGCAUGCCGCCGGGCGCCAUGCCUGCAGGUCGACUCUAGAAAACAUG” was tested, and the binding signal (PUM1 PUF domain R4-SCS) was 0.74 log2 enrichment (interaction score) and the binding signal (PUM1 PUF domain R4-SNF) was 3.39 log2 enrichment (interaction score).
For “GGCUAGAACUAGUGGAUCCCCCGGCGCCCGGCGGCUCGAGCCCGGGUAAGUGUAAUUAGUCUGCAUGCCGCCGGGCGCCAUGCCUGCAGGUCGACUCUAGAAAACAUG”, the binding signal (PUM1 PUF domain R3-GRV) was 1.12 log2 enrichment (interaction score), the binding signal (PUM1 PUF domain R3-ARP) was 1.4 log2 enrichment (interaction score) and the binding signal (PUM1 PUF domain R3-RTG) was 2.9 log2 enrichment (interaction score). For the same sequence, the binding signal (PUM1 PUF domain R3-PWF) was 1.18 log2 enrichment (interaction score).
